Results from PubChem BioAssay (NCATS).
Several values for one entry are separate records, joined by “and”; a condition that tells them apart may be missing. Equal entries are not always repeated. Records with an inconclusive call do not appear. Activity calls are given as the source filed them. The call rests on the fitted dose curve; in most records, active means well fitted curve in the direction sought with a large enough effect; inconclusive means small, poorly fitted or top-dose-only effect, or another doubt; inactive means no such curve, though single readings can be large; an effect the other way counts as inactive or inconclusive.

Legend:
[1] = molecular target: Cellular tumor antigen p53 (Homo sapiens) (UniProt P04637); test: Primary qHTS for small molecule compounds that upregulate eGFP-tagged delta133p53alpha (in N-terminal) cells. (AID 2060322); details: NCI-H358 eGFP-delta133p53alpha fluorescence, 24 h; activation: active compounds read high; further: nearly all actives have a fitted effect of over 75% in size; further: potency means the concentration at half of the fitted maximal effect;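 on activation: cells pre-induced with doxycycline then dosed without doxycycline; series mostly up to about 56 µM; 0% = DMSO vehicle and 100% = reference activator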
Method in brief: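 NCI-H358 cells pre-induced 24 h with 10 ng/ml doxycycline for eGFP-delta133p53alpha, plated dox-free and exposed 24 h at 37C to titrated compounds. Fixed, Hoechst-stained; gated GFP peak intensity by laser scanning cytometry, normalized to DMSO (0%) and 57.5 uM 5-azacytidine (100%).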

[2] = molecular target: Aldehyde dehydrogenase, mitochondrial (Homo sapiens) (UniProt P05091); test: qHTS for Inhibitors of the Aldehyde Dehydrogenase Family (ALDH2) Primary screen (AID 2061308);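 further: plate controls were vehicle for no effect and reference inhibitor for full effect; nearly all actives have a fitted effect of over 55% in size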
[3] = molecular target: Retinaldehyde dehydrogenase 3 (Homo sapiens) (UniProt P47895); test: qHTS for Inhibitors of the Aldehyde Dehydrogenase Family (ALDH1A3) Validation screen (AID 2061312); further: on the % scale 0 is the no-effect control and ±100 the full control effect; nearly all actives have a fitted effect of over 45% in size
[4] = molecular target: Retinaldehyde dehydrogenase 3 (Homo sapiens) (UniProt P47895); test: qHTS for Inhibitors of the Aldehyde Dehydrogenase Family (ALDH1A3) Primary screen (AID 2061315);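 further: plate controls were DMSO vehicle for no effect and reference inhibitor for full effect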

Cellular tumor antigen p53 (Homo sapiens), sequence (P04637 whole entry, looked up): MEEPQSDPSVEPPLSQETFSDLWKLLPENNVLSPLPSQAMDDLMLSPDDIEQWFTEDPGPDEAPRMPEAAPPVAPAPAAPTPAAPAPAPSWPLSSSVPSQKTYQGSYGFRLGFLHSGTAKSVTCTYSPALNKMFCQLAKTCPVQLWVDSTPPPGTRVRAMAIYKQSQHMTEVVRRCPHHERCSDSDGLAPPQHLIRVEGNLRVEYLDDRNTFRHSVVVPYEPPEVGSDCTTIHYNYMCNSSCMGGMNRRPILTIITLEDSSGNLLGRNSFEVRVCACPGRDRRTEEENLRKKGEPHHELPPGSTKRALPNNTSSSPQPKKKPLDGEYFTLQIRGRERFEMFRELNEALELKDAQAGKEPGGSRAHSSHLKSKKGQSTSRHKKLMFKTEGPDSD

O=C(O)C[C@@H](NC(=O)c1cc(-c2ccc(-c3ccncc3)cc2)cs1)c1ccccc1
inactive: activation [1] -1.43% | Potency [2] | Potency [3] | Potency [4]

Cc1ccc(-c2c(-c3nn(C)c4ncnc(N5CCC(N6CCCCC6)C5)c34)cnn2C)cc1 (configuration not stated)
inactive: activation [1] 2.39% | Potency [2] | Potency [3] | Potency [4]

Nc1ncnc2c1ncn2[C@H]1CCCO1
inactive: activation [1] -5.73% | Potency [2] | Potency [3] | Potency [4]

CC(C)(O)c1ccc2c(c1)ncn2-c1cccc(-c2ccccc2C#N)c1
inactive: activation [1] -12.4% | Potency [2] | Potency [3] | Potency [4]

CC(C)NCC(C(=O)N1CCN(c2ncnc3c2C(C)CC3O)CC1)c1ccc(Cl)cc1 (configuration not stated)
inactive: activation [1] 0.955% | Potency [2] | Potency [3] | Potency [4]

Cc1[nH]c2ccccc2c1CC(=O)N[C@@H](Cc1ccccc1)C(=O)N(C)c1ccccc1
inactive: activation [1] 22.9% | Potency [2] | Potency [3] | Potency [4]

N=C(N)c1ccc2nc(-c3cc(CC(=O)NC(CC(=O)O)C(=O)O)cc(-c4cc(S(N)(=O)=O)ccc4O)c3O)[nH]c2c1 (configuration not stated)
inactive: activation [1] -8.59% | Potency [2] | Potency [3] | Potency [4]

O=C(Nc1cc(-c2ccccc2)nn1-c1ccccc1)c1ccc([N+](=O)[O-])cc1
inactive: activation [1] -11% | Potency [2] | Potency [3] | Potency [4]

CCCc1ccc(OCC(=O)N(Cc2nc(-c3cccnc3)no2)C(C)C)cc1
inactive: activation [1] -11.5% | Potency [2] | Potency [3] | Potency [4]

O=C(COc1ccc(Cl)cc1)NC1CCC(NC(=O)COc2ccc(Cl)cc2)CC1 (configuration not stated)
inactive: activation [1] -5.25% | Potency [2] | Potency [3] | Potency [4]

COC(=O)C(Cc1ccc(OCCn2c(=O)sc3cc(C(=O)c4ccccc4)ccc32)cc1)C(=O)OC
inactive: activation [1] -10.5% | Potency [2] | Potency [3] | Potency [4]

CNCCCC1(c2ccccc2)OC(C)(C)c2ccccc21 (configuration not stated)
inactive: activation [1] -11.9% | Potency [2] | Potency [3] | Potency [4]

Cc1ccc(NC(=O)C(=O)NC2CC(C)(C)NC(C)(C)C2)cc1
inactive: activation [1] -13.4% | Potency [2] | Potency [3] | Potency [4]

O=C(c1cn(Cc2cncn2Cc2ccc(Br)cc2)cc1-c1cccc2ccccc12)N1CCOCC1
active: Potency [1] 26.9 µM
inactive: Potency [2] | Potency [3] | Potency [4]

NCc1c[nH]c(=S)n1[C@@H]1CCc2c(F)cc(F)cc2C1
inactive: activation [1] 0% | Potency [2] | Potency [3] | Potency [4]

O=C(O)c1cc(-c2ccccc2)nc2ccccc12
inactive: activation [1] -7.34% and -10% and -1.43% | Potency [2] | Potency [3] | Potency [4]

OC1(c2ccc(Cl)c(C(F)(F)F)c2)CCN(CCCC(c2ccc(F)cc2)c2ccc(F)cc2)CC1
inactive: activation [1] 13% | Potency [2] | Potency [3] | Potency [4]

CC(C)(N)c1ncc(-c2ccc(OC(F)(F)F)cc2)[nH]1
inactive: activation [1] -2.86% | Potency [2] | Potency [3] | Potency [4]

Cc1ccc(N2CCN(CCC3NC(=O)c4ccccc43)CC2)cc1C (configuration not stated)
inactive: activation [1] -7.16% | Potency [2] | Potency [3] | Potency [4]

O=C(Nc1ccc(C(F)(F)F)cn1)N1CCN(c2ncccc2C(F)(F)F)CC1
inactive: activation [1] -3.34% | Potency [2] | Potency [3] | Potency [4]

COCCN1CCC(C(=O)NO)(S(=O)(=O)c2ccc(Oc3ccc(OC(F)(F)F)cc3)cc2)CC1
inactive: activation [1] -13.4% | Potency [2] | Potency [3] | Potency [4]

CN(C)CC(c1ccc(O)cc1)C1(O)CCCCC1 (configuration not stated)
inactive: activation [1] -9.55% | Potency [2] | Potency [3] | Potency [4]

O=C(O)Cn1nnc(-c2ccc(CN(CCCCOc3ccc(CN4CCCC4)cc3)CCc3ccccc3)cc2)n1
inactive: activation [1] 7.16% | Potency [2] | Potency [3] | Potency [4]

C=C(F)c1sc(CNCCCNc2cc(=O)c3ccccc3[nH]2)c(C)c1Br
inactive: activation [1] 18.1% | Potency [2] | Potency [3] | Potency [4]

Cc1oc(S(=O)(=O)N2CCCCC2)cc1NC(=O)Nc1ccccc1
inactive: activation [1] 0.955% | Potency [2] | Potency [3] | Potency [4]

O=C(C(Cc1cccc(C(F)(F)F)c1)NS(=O)(=O)c1cc(F)c2c(c1)CCNC2)N1CCCC1 (configuration not stated)
inactive: activation [1] -13.4% | Potency [2] | Potency [3] | Potency [4]

CC[C@H]1CN(c2nc(N)c(C(N)=O)nc2Cl)CCN1C1CCN(Cc2ccc(Cl)cc2)CC1
inactive: activation [1] 3.34% | Potency [2] | Potency [3] | Potency [4]

CNC(=O)c1ccc2c(c1)CCO[C@H]2CCN1CCN(c2ccc(C(N)=O)cc2)CC1
inactive: activation [1] 8.11% | Potency [2] | Potency [3] | Potency [4]

CCC(C)n1cc(C)c2c(C(=O)NCc3c(C)cc(C)[nH]c3=O)cc(-c3ccc(N4CCNCC4)nc3)cc21 (configuration not stated)
inactive: activation [1] -3.34% | Potency [2] | Potency [3] | Potency [4]

C=C[C@]1(C)C[C@@H](OC(=O)CSC2C[C@H]3CC[C@@H](C2)N3C)[C@]2(C)[C@H](C)CC[C@]3(CCC(=O)[C@H]32)[C@@H](C)[C@@H]1O (some centres not stated)
inactive: activation [1] 0.477% | Potency [2] | Potency [3] | Potency [4]

CN(C)CCC(CSc1ccccc1)Nc1ccc(S(=O)(=O)NC(=O)c2ccc(N3CCN(Cc4ccccc4-c4ccc(Cl)cc4)CC3)cc2)cc1[N+](=O)[O-] (configuration not stated)
active: Potency [1] 16.9 µM
inactive: Potency [2] | Potency [3] | Potency [4]

C#CCN(Cc1cc2c(=O)n(C)c(CN3CCN(C)CC3)nc2cc1Cl)c1ccc(C(=O)NCc2cccnc2)cc1
inactive: activation [1] 0.955% | Potency [2] | Potency [3] | Potency [4]

O=C(CNC(=O)c1cccc(C(F)(F)F)c1)N[C@@H]1CCN(Cc2ccc(Cl)cc2)C1
inactive: activation [1] -2.86% | Potency [2] | Potency [3] | Potency [4]

CON(C)C(=O)[C@H](O)[C@H](Cc1ccccc1)NC(=O)c1cc2cc(Cl)ccc2[nH]1
inactive: activation [1] -8.59% | Potency [2] | Potency [3] | Potency [4]

COC(=O)N1CCC(n2ncc3c(N4CCOCC4)nc(-c4ccc(NC(=O)NC5CC5)cc4)nc32)CC1
inactive: activation [1] 12.4% | Potency [2] | Potency [3] | Potency [4]

CN(C)C(=O)C(O)C(Cc1ccccc1)NC(=O)c1cc2cc(Cl)ccc2[nH]1 (configuration not stated)
inactive: activation [1] -1.43% | Potency [2] | Potency [3] | Potency [4]

CNC(=O)COC(=O)NCCC1CCN(c2cccc(C)n2)CC1
inactive: activation [1] 6.21% | Potency [2] | Potency [3] | Potency [4]

CN1CC2CN(c3ccc4oc5ccccc5c(=O)c4c3)CC2C1 (configuration not stated)
inactive: activation [1] 0.955% | Potency [2] | Potency [3] | Potency [4]

CC(C)(O)c1ccccc1CC[C@@H](SCC1(CC(=O)O)CC1)c1cccc(/C=C/c2ccc3ccc(Cl)cc3n2)c1
inactive: activation [1] -15.3% and -1.91% | Potency [2] | Potency [3] | Potency [4]

CC1(C)CC=C(C#Cc2ccccc2)c2cc(/C=C/c3ccc(C(=O)O)cc3)ccc21
inactive: activation [1] -5.73% | Potency [2] | Potency [3] | Potency [4]

O=C(NC1CCN(CC(F)(F)F)CC1)c1ccc(-c2cccc(F)c2)nc1
inactive: activation [1] -16.7% | Potency [2] | Potency [3] | Potency [4]

CC(C)C(CO)Nc1nc(Nc2cc(N)cc(Cl)c2)c2ncn(C(C)C)c2n1 (configuration not stated)
inactive: Potency [2] | Potency [3] | Potency [4]
active: Potency [1] 30.1 µM

Nc1nc(COC(=O)c2ccc([N+](=O)[O-])cc2)nc(Nc2ccccc2)n1
inactive: activation [1] 0.477% | Potency [2] | Potency [3] | Potency [4]

OCC(Cc1ccccc1)Nc1nc(Oc2ccc3c(c2)CCC3)nc2c1ncn2Cc1ccc(-c2ccccc2)cc1 (configuration not stated)
inactive: activation [1] 6.21% | Potency [2] | Potency [3] | Potency [4]

O=C(c1cc(Cc2n[nH]c(=O)c3ccccc23)ccc1F)N1CCCNCC1
inactive: activation [1] -4.3% | Potency [2] | Potency [3] | Potency [4]

CNS(=O)(=O)CC1CCC(N(C)c2ncnc3[nH]ccc23)CC1 (configuration not stated)
inactive: activation [1] -0.477% | Potency [2] | Potency [3] | Potency [4]

O=C(/C=C/c1c(C(=O)O)[nH]c2cc(Cl)cc(Cl)c12)Nc1ccccc1
inactive: activation [1] -11.9% | Potency [2] | Potency [3] | Potency [4]

COc1ccc(C(=O)Nc2c(Cl)cncc2Cl)cc1OC1CCCC1
inactive: activation [1] 0% | Potency [2] | Potency [3] | Potency [4]

COc1ccc(C(=O)n2c(C)c(Cc3cccc(O[C@@H](C)C(=O)O)c3)c3cc(OC(F)(F)F)ccc32)cc1
inactive: activation [1] -3.82% | Potency [2] | Potency [3] | Potency [4]

O=C(CC(c1ccccc1)c1ccccc1)N1CCN(C(c2ccccc2)c2ccccc2)CC1
inactive: activation [1] 2.86% | Potency [2] | Potency [3] | Potency [4]

COc1ccc2[nH]c3c(-c4cccc5ccccc45)nccc3c2c1
inactive: Potency [2] | Potency [3] | Potency [4]
active: Potency [1] 26.9 µM

COc1cc(Br)c(S(=O)(=O)Nc2ccc(C(F)(F)F)c(O[C@@H]3CCN(C)C3)c2)cc1OC
inactive: activation [1] 12.4% | Potency [2] | Potency [3] | Potency [4]

O=C(Nc1ccccc1)c1ccc(Nc2nnc(-c3ccc(O)cc3)c3ccccc23)cc1
inactive: activation [1] 2.39% | Potency [2] | Potency [3] | Potency [4]

COc1ccccc1N1CCN(c2ncnc3n[nH]c(Br)c23)CC1
inactive: activation [1] 20.5% | Potency [2] | Potency [3] | Potency [4]

CCOc1ccc(-n2c([C@@H](C)N(Cc3cccnc3)C(=O)Cc3ccc(OC(F)(F)F)cc3)nc3ncccc3c2=O)cc1
inactive: Potency [2] | Potency [3] | Potency [4]
active: Potency [1] 19 µM

CCCC(C(=O)O)c1c(C)nc2ccc(Cl)cc2c1-c1ccccc1 (configuration not stated)
inactive: activation [1] -1.91% | Potency [2] | Potency [3] | Potency [4]

CC1(C)C(=O)C(C)(C)c2cc(C(=O)Nc3ccc(C(=O)O)cc3)ccc21
inactive: activation [1] -2.39% | Potency [2] | Potency [3] | Potency [4]

C[C@@H]1C(=O)O[C@H]2[C@@H](O)C34[C@H]5C[C@@H](C(C)(C)C)C36[C@@H](OC(=O)[C@@H]6O)O[C@@]4(C(=O)O5)[C@@]12O (some centres not stated)
inactive: activation [1] 5.25% | Potency [2] | Potency [3] | Potency [4]
